Measurements as given in PubChem BioAssay (NCATS).
Records with an inconclusive call do not appear. Activity calls are given as the source filed them. Calls follow the shape of the dose curve; as a rule, active = well fitted curve in the direction sought with a large enough effect; inconclusive = small, poorly fitted or top-dose-only effect, or another doubt; inactive = no such curve, though single readings can be large; an effect the other way counts as inactive or inconclusive.

Assays:
[1] = target: Glutathione peroxidase 1 (Homo sapiens) (UniProt P07203); experiment: Primary qHTS Assay for Inhibitors of Recombinant Selenoprotein Glutathione Peroxidase 1 (GPX1) (AID 1845191); also: nearly all actives have a fitted effect of over 65% in size; as to activity, negative = inhibition: % is scaled to controls: 0 for no effect and ±100 for the full control effect
Sequence of Glutathione peroxidase 1 (Homo sapiens) (P07203 whole entry, looked up): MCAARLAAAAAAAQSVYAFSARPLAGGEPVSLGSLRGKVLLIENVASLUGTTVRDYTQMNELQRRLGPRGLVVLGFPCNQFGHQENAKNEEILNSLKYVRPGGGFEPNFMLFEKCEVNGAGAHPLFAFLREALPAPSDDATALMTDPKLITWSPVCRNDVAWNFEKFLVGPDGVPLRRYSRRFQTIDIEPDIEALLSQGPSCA
How it was run: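 NADPH consumption tracked by fluorescence at 340/450 nm between t=0 and t=15 min, room temperature. Final mix: 10 nM GPX1, 100 nM glutathione reductase, 1 mM GSH, 0.5 mM NADPH, 0.5 mM cumene hydroperoxide, 0.01% BSA; 30 min compound–enzyme preincubation.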

[2] = target: Phospholipid hydroperoxide glutathione peroxidase GPX4 (Homo sapiens) (UniProt P36969); experiment: Primary qHTS Assay for Inhibitors of Recombinant Selenoprotein Glutathione Peroxidase 4 (GPX4) (AID 1845192); also: nearly all actives have a fitted effect of over 65% in size; as to activity change, negative = inhibition: series mostly up to about 50 µM; % is scaled to controls: 0 for no effect and ±100 for the full control effect
Sequence of Phospholipid hydroperoxide glutathione peroxidase GPX4 (Homo sapiens) (P36969 whole entry, looked up): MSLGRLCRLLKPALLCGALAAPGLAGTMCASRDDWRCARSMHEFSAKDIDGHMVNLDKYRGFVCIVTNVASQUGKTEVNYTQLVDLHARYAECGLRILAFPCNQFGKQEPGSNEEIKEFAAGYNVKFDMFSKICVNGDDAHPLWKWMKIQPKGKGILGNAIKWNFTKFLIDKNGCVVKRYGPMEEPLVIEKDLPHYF
How it was run: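 NADPH consumption followed by fluorescence at 340/450 nm, t=0 and after 15 min at room temperature. Reaction started with cumene hydroperoxide (0.5 mM final) after 30 min compound–GPX4 preincubation; final 200 nM GPX4, 100 nM GR, 1 mM GSH, 0.5 mM NADPH.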

[3] = target: Luciferin 4-monooxygenase (Photinus pyralis) (UniProt P08659); experiment: Primary firefly luciferase (FLuc) qHTS assay for identification of artifact compounds. (AID 1845220); also: nearly all actives have a fitted effect of over 60% in size;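 as to activity change, negative = inhibition: series mostly up to about 54 µM; plate controls were DMSO vehicle for no effect and no enzyme for full effect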
How it was run: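 Cell-free, 1536-well qHTS. Buffer pH 7.6 with 0.01% Tween-20 and 0.05% BSA; 10 uM D-luciferin, 10 uM ATP; 10 nM P. pyralis luciferase; luminescence after 5 min.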

[4] = Primary fluorescence-based thiol-reactive (MSTI) qHTS assay for identification of artifact compounds. (AID 1845221); also: nearly all actives have a fitted effect of over 65% in size; also: potency is read from the fitted curve at half-maximal effect;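 as to activity change, negative = thiol reactive: series mostly up to about 54 µM; thiol-reactive compounds lower the probe fluorescence signal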
How it was run: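 Curve-fitted percent inhibition (4-parameter Hill) derived from fluorescence, Ex 525/Em 598 nm, scaled with Acetyl-MSTI and MSTI; 1 h incubation at room temperature.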

[5] = system: Nanoluciferase (engineered Oplophorus gracilirostris luciferase); experiment: Primary Nanoluciferase (NLuc) qHTS assay for identification of artifact compounds. (AID 1845222);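 also: series mostly up to about 54 µM; 0% = DMSO and -100% = no enzyme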
How it was run: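 Compounds are pinned into diluted (1:55) conditioned medium of NLuc-expressing S16 cells and held 15 min at room temperature protected from light. Nano-Glo substrate follows, and luminescence is read 5 min later.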

[6] = Primary redox qHTS assay for identification of artifact compounds. (AID 1845223);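 also: 0% = DMSO and 100% = reference compound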
How it was run: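 Redox-cycling detection via DTT (250 uM final) oxidation coupled to Amplex Red (25 uM)/HRP (250 mU/mL) in HBSS. 15 min preincubation plus 30 min after DTT, room temperature. Ex/Em 525/598 nm; 4-parameter Hill fit against DMSO and 10 uM DA3003.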

CC1(C)CC2C(O)C3=C(CC(C)(O)C2C1)C(=O)OC3 (configuration not stated)
inactive: Potency [1] | Potency [2] | Potency [3] | Potency [4] | Potency [5] | Potency [6]

O=C(O)CC/C=C\C[C@H]1CO[C@@H](c2ccccc2Cl)O[C@H]1c1ccccc1O
inactive: Potency [1] | Potency [2] | Potency [3] | Potency [4] | Potency [5]

CNc1nc(C)nc(N[C@H]2CCC[C@@H](C(=O)NCc3ccc(C#N)cc3C(F)(F)F)C2)n1
inactive: Potency [1] | Potency [2] | Potency [3] | Potency [4] | Potency [5]

CC(C)C1(O)C=C2C(=O)CC3C(C)(C(=O)O)CCCC3(C)C2CC1 (configuration not stated)
inactive: Potency [1] | Potency [2] | Potency [3] | Potency [4] | Potency [5] | Potency [6]

Cc1cc(-c2nncc3c(C(C)(C)C)c(OCc4ncnn4C)nn23)no1
inactive: Potency [1] | Potency [2] | Potency [3] | Potency [4] | Potency [5] | Potency [6]

COc1cnc(-n2cnc(C)n2)c2[nH]cc(C(=O)C(=O)N3CCN(C(=O)c4ccccc4)CC3)c12
inactive: Potency [1] | Potency [2] | Potency [3] | Potency [4] | Potency [5] | Potency [6]

C=CCC1=C[C@]2(OC)[C@H](C)[C@@H](c3ccc(OC)c(OC)c3)O[C@]2(OC)CC1=O
inactive: Potency [1] | Potency [2] | Potency [3] | Potency [4] | Potency [5] | Potency [6]

COC(=O)C1=CO[C@@H](O[C@@H]2O[C@H](CO)[C@@H](O)[C@H](O)[C@H]2O)/C(=C\CO)[C@@H]1CC(=O)OCCc1ccc(O)cc1
active: Potency [4] 6.53 µM
inactive: Potency [1] | Potency [2] | Potency [3] | Potency [5]

CC12CC(c3ccoc3)OC(=O)C1CCC1(C)C2CCC(O)C1(C)O (configuration not stated)
active: Potency [4] 16.5 µM
inactive: Potency [1] | Potency [2] | Potency [3] | Potency [5] | Potency [6]

CC(C)CC(=O)O[C@@H]1O[C@H](CO)[C@@H](O[C@H]2O[C@H](C)[C@@H](N[C@H]3C=C(CO)[C@@H](O[C@H]4O[C@H](CO)[C@@H](O[C@H]5O[C@H](CO)[C@@H](O[C@H]6O[C@H](CO)[C@@H](O)[C@H](O)[C@H]6O)[C@H](O)[C@H]5O)[C@H](O)[C@H]4O)[C@H](O)[C@H]3O)[C@H](O)[C@H]2O)[C@H](O)[C@H]1O
inactive: Potency [1] | Potency [2] | outcome [3] inactive [at 11.6 µM] | activity change, negative = thiol reactive [4] 7.36% [at 11.5 µM] | activity, negative = inhibition [5] 0.158% [at 11.6 µM] | redox activity (% of DA3003) [6] 4.39% [at 11.5 µM]

CC(=O)OCC1OC(OC2COC(OC3COC(OC4C(OC5C(CO)OC(OC6CCC7(C)C(CCC8(C)C7CC=C7C9CC(C)(C)CCC9(C(=O)OC9OC(CO)C(O)C(O)C9OC9OCC(OC%10OCC(O)(CO)C%10O)C(O)C9O)C(O)CC78C)C6(C)C)C(O)C5O)OCC(O)C4O)C(O)C3O)C(O)C2O)C(OC(=O)/C=C/c2ccccc2)C(O)C1OC(C)=O (configuration not stated)
inactive: Potency [1] | Potency [2] | activity change, negative = inhibition [3] 4.52% [at 6.45 µM] | activity change, negative = thiol reactive [4] 153% [at 6.41 µM] | activity, negative = inhibition [5] 4.35% [at 6.45 µM] | redox activity (% of DA3003) [6] -4.05% [at 6.41 µM]

C[C@]12CC/C(=N\OCC(=O)O)C=C1CC[C@@H]1[C@@H]2[C@@H](O)C[C@@]2(C)[C@H]1CC[C@]2(O)C(=O)CO
inactive: Potency [1] | Potency [2] | Potency [3] | Potency [4] | Potency [5] | Potency [6]

COc1ccc(/C=C/C(=O)O[C@@H]2[C@@H](OC(C)=O)[C@@H](OC(C)=O)[C@H](O[C@H]3[C@@H]4C=CO[C@@H](O[C@@H]5O[C@H](CO)[C@@H](O)[C@H](O)[C@H]5O)[C@@H]4[C@@]4(CO)O[C@@H]34)O[C@H]2C)cc1
inactive: Potency [1] | Potency [2] | Potency [3] | Potency [4] | Potency [5] | Potency [6]

Cc1oc(S(=O)(=O)N2CCCCC2)cc1NC(=O)Nc1ccccc1
inactive: Potency [1] | Potency [2] | Potency [3] | Potency [4] | Potency [5] | Potency [6]

CC(=O)NC1C(OC2CCC3(C)C(CCC4(C)C3CC=C3C5CC(C)(C)CCC5(C(=O)O)C(O)CC34C)C2(C)C)OC(CO)C(O)C1O (configuration not stated)
inactive: Potency [1] | Potency [2] | Potency [3] | Potency [4] | Potency [5] | Potency [6]

NC[C@@H]1O[C@@H](O[C@@H]2[C@@H](O[C@@H]3O[C@H](CO)[C@@H](O)[C@H]3O)[C@H](O)[C@@H](N)C[C@H]2N)[C@@H](N)[C@H](O)[C@H]1O
inactive: Potency [1] | Potency [2] | outcome [3] inactive [at 11.6 µM] | activity change, negative = thiol reactive [4] -13.5% [at 11.5 µM] | activity, negative = inhibition [5] 0% [at 11.6 µM] | redox activity (% of DA3003) [6] -8.2% [at 11.5 µM]

CC1(C)CC[C@]2(C(=O)O[C@@H]3O[C@H](CO)[C@@H](O)[C@H](O)[C@H]3O)CC[C@]3(C)C(=CCC4[C@@]5(C)CC[C@H](O[C@@H]6O[C@H](C(=O)O)[C@@H](O[C@@H]7O[C@H](CO)[C@@H](O)[C@H](O)[C@H]7O)[C@H](O)[C@H]6O)C(C)(C)C5CC[C@]43C)C2C1 (some centres not stated)
inactive: Potency [1] | Potency [2] | outcome [3] inactive [at 11.6 µM] | activity change, negative = thiol reactive [4] 348% [at 11.5 µM] | activity, negative = inhibition [5] 4.13% [at 11.6 µM] | redox activity (% of DA3003) [6] 3.95% [at 11.5 µM]

C=C1C2(C)CC3C4(C)C=CC(=O)OC(C)(C)C4CCC3(C)C1(C(=O)OC)C(=O)C(C)(O)C2=O (configuration not stated)
inactive: Potency [1] | Potency [2] | Potency [3] | Potency [4] | Potency [5] | Potency [6]

COc1c(C)c(OCC=C(C)C)cc2c1CNC2=O
inactive: Potency [1] | Potency [2] | Potency [3] | Potency [4] | Potency [5] | Potency [6]

C[C@@H]1C[C@@H](O)[C@@]23CO[C@]2(CO)C[C@@H](O)CC3[C@@]12CC(c1ccoc1)OC2=O (some centres not stated)
inactive: Potency [1] | Potency [2] | Potency [3] | Potency [5] | Potency [6]
active: Potency [4] 6.56 µM
